Screening data from PubChem.
FECH inh = human FECH heme synthesis enzyme inhibition; P22830; purified FECH, Ni-mesoporphyrin absorbance 550 nm; calls only at 10 µM (by protocol); actives 3.3% (n = 20,000);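 active means enzyme reaction rate more than 3 SD below the solvent-only control wells on the same plate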;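 further: lower slope than DMSO wells means FECH inhibition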
Target sequence (P22830 whole entry, looked up): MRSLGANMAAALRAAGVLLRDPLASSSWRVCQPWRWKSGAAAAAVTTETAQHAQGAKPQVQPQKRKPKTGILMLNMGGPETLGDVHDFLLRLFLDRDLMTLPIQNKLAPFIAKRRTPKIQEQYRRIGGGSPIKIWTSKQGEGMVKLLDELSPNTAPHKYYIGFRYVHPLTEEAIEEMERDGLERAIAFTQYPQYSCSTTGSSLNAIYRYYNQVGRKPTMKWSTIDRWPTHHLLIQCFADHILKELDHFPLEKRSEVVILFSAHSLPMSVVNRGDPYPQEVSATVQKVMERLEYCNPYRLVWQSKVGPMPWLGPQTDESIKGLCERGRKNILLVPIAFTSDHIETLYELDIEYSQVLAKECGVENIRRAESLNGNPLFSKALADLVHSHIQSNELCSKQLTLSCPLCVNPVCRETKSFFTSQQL
The depositor's hits bear a star; i = inactive; + = active, no number. This excerpt belongs to a sample that is enriched for hits.

SMILES	FECH inh
CCc1nc(C)c(C(=O)NCCCn2nnc3ccccc32)o1	i
CCc1c(C)nc2ncnn2c1Sc1ccc(NS(=O)(=O)c2ccc(F)cc2)cc1	i
COc1ccc(NC(=O)CN2CCCN(Cc3ccc(C)cc3)S2(=O)=O)c(OC)c1	i
Cc1ccc(NCc2cc(=O)n3[nH]c(NCc4ccccc4)nc3n2)c(C)c1	i
Cc1ccccc1-c1nc2nc(CNc3ccc(Cl)cc3)cc(=O)n2[nH]1	+
CCc1cc(Sc2ccc(NC(=O)Nc3ccc(C)cc3Cl)cc2)n2ncnc2n1	i
COc1ccc(N2C(=O)CCS2(=O)=O)cc1S(=O)(=O)Nc1ccc(C(C)=O)cc1	i
CCOc1ccc(CNC(=O)CN2C(=O)CN(C)C(=O)c3ccccc32)cc1OC	i
Cc1ccsc1S(=O)(=O)N1C[C@@H]2[C@@H]3CC[C@@H](C3)[C@@H]2C1	i
CCc1ccc2c(c1)-c1ccccc1S(=O)(=O)N2CC(=O)Nc1ccc2c(c1)OCO2	i
CCc1ccc2c(c1)-c1ccccc1S(=O)(=O)N2CC(=O)N1CCN(c2ccccc2)CC1	i
CCOC(=O)c1c(NC(=O)c2ccc(N3C(=O)CCC3=O)cc2)sc2c1CCN(C(C)C)C2	+
COc1ccccc1NS(=O)(=O)c1cc(N2C(=O)CCS2(=O)=O)ccc1OC	i
COc1ccc(NC(=O)CN(C)S(=O)(=O)c2ccc(C(=O)N3CCOCC3)s2)cc1	+
COc1ccc(CC(=O)NCCn2c(-c3ccccc3)nc3cccnc32)c(Cl)c1	i
NS(=O)(=O)c1ccc(CCNC(=O)c2nc(SCc3ccc(F)cc3)ncc2Cl)cc1	i
Cc1ccccc1C1=CCN(c2ncc(NS(=O)(=O)c3cc(F)ccc3C)cc2C(=O)O)CC1	i
CCOC(=O)C1CCCN(S(=O)(=O)c2cc(N3C(=O)CCS3(=O)=O)ccc2C)C1 (stereo not given)	+
Cc1cc(N2CCCC2)nc(N2CCN(S(=O)(=O)c3ccccc3)CC2)n1	i
O=C(Nc1nc2n(n1)C(c1ccc(F)cc1)C=C(c1ccc(Cl)cc1)N2)c1ccco1 (stereo not given)	i
CCN(CCc1nc2ccc(C)cc2[nH]1)C(=O)c1cnc(C(C)C)nc1C	i
CCn1c(C2CCCN(C(=O)Nc3ccccc3)C2)nn(CCN(C)C)c1=O (stereo not given)	i
Cc1cc(Sc2ccccc2NC(=O)c2ccccc2C)n2nc(-c3ccccc3)nc2n1	i
O=C(Nc1ccccc1SCc1ccccc1F)c1ccnnc1	i
CN1CC2(CCN(C(=O)c3ccc4c(c3)CCO4)CC2)CC1C(=O)O (stereo not given)	i
SMILES	FECH inh
CN(Cc1cccc(C(=O)Nc2nccs2)c1)Cc1cnccn1	+
CC(=O)Nc1ccc(NC(=O)CN2C(=O)CN(C)C(=O)c3ccccc32)cc1	i
Cc1noc(C)c1CCn1c(=O)c2cnc(-c3cccs3)nc2n(C)c1=O	i
COC(=O)c1ccc(OC)c(CN2CCCN(Cc3cccc(C)c3)S2(=O)=O)c1	i
Cc1cccc(N2CCN(c3ncc(NS(=O)(=O)c4ccc(F)cc4)cc3C(=O)O)CC2C)c1 (stereo not given)	i
Cc1cccc(NC(=O)c2ccc(CNc3nc4nc(C)cc(=O)n4[nH]3)cc2)c1	i
CCN(CCNC(=O)C1CCN(c2ccc(-c3ccccc3)nn2)CC1)Cc1ccccc1	+
Cc1ccc(Cn2c(CCNC(=O)Nc3ccc(Br)cc3F)nc3cccnc32)cc1	i
Cc1ccc(NCc2cc(=O)n3[nH]c(-c4ccc(C(C)(C)C)cc4)nc3n2)c(C)c1	+
COc1ccc(NC(=O)CC(=O)N2CCN(C)C3(CCN(C)CC3)C2)cc1	+
CCn1c(C2CCCN(C(=O)CCc3c(C)nn(C)c3C)C2)nn(C)c1=O (stereo not given)	i
O=c1cc(CNc2ccccc2)nc2nc(NCc3ccc(F)cc3)[nH]n12	i
Cc1cccc(NC(=O)CN2CCN(Cc3ccc(F)cc3)S2(=O)=O)c1	i
CCc1nc2nc(C)c(NC(=O)Nc3ccc(F)c(Cl)c3)c(=O)n2[nH]1	i
Cc1ccc(C2=CC(c3ccc(Cl)cc3)n3nc(NC(=O)c4ccccc4F)nc3N2)cc1 (stereo not given)	i
Cc1ccccc1OCC(=O)Nc1ccc(C)c(OCc2cc(=O)n3cccc(C)c3n2)c1	+
CCCc1cc(=O)n2[nH]c(CNc3ccc(C)cc3)nc2n1	+
O=C(NCCn1[nH]c(=O)ccc1=O)c1ccccc1N1CCCC1	i
CCOc1ccc(S(=O)(=O)NCc2nc3cccnc3n2Cc2ccccc2OC)cc1	i
CCc1c(C)nc2ncnn2c1Sc1ccc(NC(=O)Nc2ccc(C)cc2C)cc1	i
C=C(C)COc1c(CN2CCCCC2c2nc(C)no2)cccc1OC (stereo not given)	i
COc1ccc(CNc2nc3nc(CNc4cc(Cl)ccc4OC)cc(=O)n3[nH]2)cc1	i
Cc1ccc(S(=O)(=O)NCc2nc3cccnc3n2C2CC2)cc1	i
COc1ccc(Nc2cc(C)nc(Nc3ccc(NC(=O)c4cccc(OC)c4)cc3)n2)cc1	i
CCCCCN(c1nc2nc(C)c(Cl)c(C)n2n1)S(=O)(=O)c1ccccc1	i
SMILES	FECH inh
CCc1ccc(S(=O)(=O)N2CCN(Cc3nc4cccnc4n3-c3ccc(C)cc3)CC2)cc1	i
CCC(C)NC(=O)N1CCN(c2cc(-c3ccc(OC)cc3)ncn2)CC1 (stereo not given)	i
CCc1cc(CN(C)C(=O)CN2CCOc3ccccc3C2)on1	i
O=C(CCC(=O)N1CCc2cc(S(=O)(=O)N3CCCC3)ccc21)N1CCOCC1	i
Cc1cccc(CN2CCN(CC(=O)Nc3ccc(F)cc3)S2(=O)=O)c1	+
CCCOCCN1CCN(c2ncnc3[nH]ccc23)CC1	i
O=C(NC(c1ccccc1)c1ccccc1)c1nc[nH]c1C(=O)NCc1ccccn1	+
COc1ccc(C)cc1NS(=O)(=O)c1ccc2c(c1)CCN2C(=O)CCC(=O)N1CCOCC1	i
COC(=O)C1CCN(S(=O)(=O)c2ccc(N3C(=O)CCS3(=O)=O)cc2)CC1	i
CC(NC(=O)c1ccc2c(c1)nnn2C)c1ccccc1-n1cccn1 (stereo not given)	i
Cc1ccc(S(=O)(=O)NCCn2c(-c3ccccc3)nc3cccnc32)c(C)c1	i
Cc1ccc(-c2ccc(N3CCC(C(=O)NCCCN(C)Cc4ccccc4)CC3)nn2)cc1	i
CN1C[C@@H]2CC[C@H](CC1=O)N2C(=O)C1(c2ccc(Cl)cc2)CCC1	i
Cc1ccc(N2C(=O)CCS2(=O)=O)cc1S(=O)(=O)N1CCN(c2ccccc2)CC1	i
Cc1ccc(-c2cccc(CN3CCCC4(CC3)CNC(=O)O4)c2)o1 (stereo not given)	i
Cc1ncc(-c2c(-c3ccccc3)ncn2CCN2CCCOC2=O)[nH]1	+
CC(=O)OC12C[C@H]3C[C@@H](C1)CC(C(=O)N(C)Cc1nc(C)no1)(C3)C2	i
CCN(CC)S(=O)(=O)N1CCC(C(=O)Nc2ccc3sc(NC(=O)C(C)C)nc3c2)CC1	i
Cc1nc2nc(C)c(NC(=O)Nc3ccccc3Cl)c(=O)n2[nH]1	i
CCCCN(C)S(=O)(=O)c1ccc2c(c1)CCN2C(=O)CCC(=O)N1CCOCC1	i
